Measured values from PubChem BioAssay (NCATS).
Records with an inconclusive call do not appear. Active and inactive are the calls of the source. Unless noted, calls follow the shape of the full dose curve.

How the values were obtained:
[1] = qHTS for Inhibitors of the Functional Ribonucleoprotein Complex (vRNP) of Lassa (LASV) Arenavirus: LASV Primary Screen - GLuc reporter signal (AID 1347082; calls by dose curve; tested in HEK293 reporter line; also: nearly all actives have a fitted effect of over 60% in size); settings: LASV minigenome vRNP, Gaussia luciferase reporter; series mostly up to 57.5 µM
[2] = qHTS for Inhibitors of the Functional Ribonucleoprotein Complex (vRNP) of Lassa (LASV) Arenavirus: Viability assay - alamar blue signal for LASV Primary Screen (AID 1347083; calls by dose curve; tested in HEK293 reporter line; also: nearly all actives have a fitted effect of over 80% in size); settings: cell viability, alamar blue fluorescence (LASV minigenome counter-screen); series mostly up to 57.5 µM
[3] = qHTS for Inhibitors of the Functional Ribonucleoprotein Complex (vRNP) of Lymphocytic Choriomeningitis Arenaviruses (LCMV): Viability assay - alamar blue signal for LCMV Primary Screen (AID 1347085; calls by dose curve; tested in HEK293 reporter line; also: nearly all actives have a fitted effect of over 80% in size); settings: alamar blue viability counter-screen, LCMV vRNP screen cells; series mostly up to 57.5 µM
[4] = target: Nucleoprotein (Lymphocytic choriomeningitis virus (strain Armstrong)) (UniProt P09992); assay: qHTS for Inhibitors of the Functional Ribonucleoprotein Complex (vRNP) of Lymphocytic Choriomeningitis Arenaviruses (LCMV): LCMV Primary Screen - GLuc reporter signal (AID 1347086); settings: LCMV minigenome vRNP cell assay, Gaussia luciferase reporter; series mostly up to 57.5 µM; also: nearly all actives have a fitted effect of over 70% in size
Sequence of Nucleoprotein (Lymphocytic choriomeningitis virus (strain Armstrong)) (P09992 whole entry, looked up): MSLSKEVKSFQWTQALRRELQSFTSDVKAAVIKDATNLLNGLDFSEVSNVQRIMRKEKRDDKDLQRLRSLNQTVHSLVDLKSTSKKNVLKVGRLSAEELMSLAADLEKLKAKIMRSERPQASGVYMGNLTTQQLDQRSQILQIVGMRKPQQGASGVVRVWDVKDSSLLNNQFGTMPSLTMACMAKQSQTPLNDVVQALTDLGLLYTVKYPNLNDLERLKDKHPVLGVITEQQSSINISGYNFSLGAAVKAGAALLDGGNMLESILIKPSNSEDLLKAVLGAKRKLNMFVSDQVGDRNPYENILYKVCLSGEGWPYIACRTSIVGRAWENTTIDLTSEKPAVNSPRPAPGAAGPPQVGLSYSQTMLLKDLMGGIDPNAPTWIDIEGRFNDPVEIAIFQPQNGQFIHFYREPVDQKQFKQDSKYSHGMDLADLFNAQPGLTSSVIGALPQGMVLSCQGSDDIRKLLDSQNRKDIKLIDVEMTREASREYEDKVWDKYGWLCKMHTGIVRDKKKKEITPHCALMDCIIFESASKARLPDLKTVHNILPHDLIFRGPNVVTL

Measured: Potency

CC(CN1c2ccccc2Sc2ccccc21)N(C)C (configuration not stated)
inactive: all assays above

CCCN(CCc1cccs1)[C@H]1CCc2c(O)cccc2C1
inactive: all assays above

NS(=O)(=O)c1cc2c(cc1C(F)(F)F)NCNS2(=O)=O
inactive: all assays above

NC(=O)N1c2ccccc2CC(=O)c2ccccc21
inactive: all assays above

CC1=C(C(=O)O)N2C(=O)[C@@H](NC(=O)[C@H](N)c3ccc(O)cc3)[C@H]2SC1
inactive: all assays above

CCCCNC(=O)NS(=O)(=O)c1ccc(C)cc1
inactive: all assays above

Cc1ccc(S(=O)(=O)NC(=O)NN2CCCCCC2)cc1
inactive: all assays above

O=c1[nH]cnc2c1ncn2[C@H]1CC[C@@H](CO)O1
inactive: all assays above
